Laboratory results as given in PubChem BioAssay AID1159580 (chemical genetic matrix, 2015).
Among all 5,500 compounds or so, about 2,000 (36%) were called active. Another 18% or so got no clear call; they are omitted. No stated cut-off is given here; in the data, active means normalized growth mostly below about 0.91 (no sharp cut-off); inconclusive means no clear call, values can overlap the other calls; inactive means mostly above about 0.92. The list shows a part of the results.

Test: chemical genetic growth profiling, strain panel (AID 1159580);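 further: tested at 20 µM; growth read once vehicle control cultures reached saturation at 30 °C; 1 = growth at the plate median or of vehicle wells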
Conditions: S. cerevisiae deletion strains, growth OD
[1] = locus YHR030C, strain SLT2, stronger effect = lower value
[2] = locus YHR079C, strain IRE1, stronger effect = lower value
[3] = locus YJL095W, strain BCK1, stronger effect = lower value
[4] = locus YJR066W, strain TOR1, stronger effect = lower value
[5] = locus YLR113W, strain HOG1, stronger effect = lower value
[6] = locus YNL183C, strain NPR1, stronger effect = lower value
[7] = locus YOR231W, strain MKK1, stronger effect = lower value
[8] = locus YPL256C, strain CLN2, stronger effect = lower value
[9] = locus YCL061C, strain MRC1, stronger effect = lower value

Measured: normalized growth

CCN(CC)CCNC(C(=O)OCCC(C)C)c1ccccc1 (centres undefined)
inactive: [1] 0.984 | [2] 0.986 | [3] 0.979 | [4] 0.913 | [5] 1.03 | [6] 0.916 | [7] 0.978 | [8] 0.964

Nc1ccc([As](=O)(O)O)cc1
inactive: locus YAL021C, strain ccr4, stronger effect = lower value 1 | locus YAL026C, strain drs2, stronger effect = lower value 1.02 | locus YAL030W, strain snc1, stronger effect = lower value 1 | locus YBL061C, strain skt5, stronger effect = lower value 1.01 | locus YBR009C, strain hhf1, stronger effect = lower value 1.02 | locus YBR023C, strain chs3, stronger effect = lower value 1.02 | locus YBR171W, strain sec66, stronger effect = lower value 0.997 | locus YBR231C, strain swc5, stronger effect = lower value 1.01 | locus YBR279W, strain paf1, stronger effect = lower value 1 | locus YCL011C, strain gbp2, stronger effect = lower value 1 | locus YCL016C, strain dcc1, stronger effect = lower value 1.01 | [9] 1 | locus YCL069W, strain vba3, stronger effect = lower value 1.01 | locus YCR088W, strain abp1, stronger effect = lower value 1.01 | locus YDL005C, strain med2, stronger effect = lower value 0.996 | locus YDL040C, strain nat1, stronger effect = lower value 1.01 | locus YDR001C, strain nth1, stronger effect = lower value 0.992 | locus YDR069C, strain doa4, stronger effect = lower value 1.01 | locus YDR137W, strain rgp1, stronger effect = lower value 0.994 | locus YDR159W, strain sac3, stronger effect = lower value 1.02 | locus YDR195W, strain ref2 0.993 | locus YDR297W, strain sur2, stronger effect = lower value 0.999 | locus YDR334W, strain swr1, stronger effect = lower value 1.01 | locus YDR335W, strain msn5, stronger effect = lower value 0.995 | locus YDR392W, strain spt3, stronger effect = lower value 1.01 | locus YEL003W, strain gim4, stronger effect = lower value 0.996 | locus YEL037C, strain rad23, stronger effect = lower value 0.997 | locus YEL061C, strain CIN8 (second series), stronger effect = lower value 0.997 | locus YER015W, strain faa2, stronger effect = lower value 0.999 | locus YER016W, strain bim1, stronger effect = lower value 1 | locus YER111C, strain swi4, stronger effect = lower value 1 | locus YER155C, strain BEM2 (second series), stronger effect = lower value 1.03 | locus YFR010W, strain ubp6, stronger effect = lower value 1 | locus YGL167C, strain pmr1, stronger effect = lower value 0.997 | locus YGL173C, strain kem1, stronger effect = lower value 1.01 | locus YGL227W, strain vid30, stronger effect = lower value 0.998 | locus YGL240W, strain doc1, stronger effect = lower value 1.01 | locus YGL253W, strain hxk2, stronger effect = lower value 1 | locus YHR013C, strain ard1, stronger effect = lower value 1.03 | locus YHR027C, strain rpn1, stronger effect = lower value 1 | [1] 1 | [2] 0.984 | locus YHR142W, strain chs7, stronger effect = lower value 1.02 | locus YJL092W, strain hpr5, stronger effect = lower value 1.01 | locus YJL095W, strain BCK1 (second series), stronger effect = lower value 1 | [3] 0.971 | locus YJL115W, strain asf1, stronger effect = lower value 1.01 | locus YJL129C, strain trk1, stronger effect = lower value 1 | locus YJL154C, strain vps35, stronger effect = lower value 1 | locus YJL164C, strain tpk1, stronger effect = lower value 1.01 | locus YJL166W, strain qcr8, stronger effect = lower value 0.998 | locus YJL187C, strain SWE1, stronger effect = lower value 1 | [4] 0.966 | locus YKL160W, strain elf1, stronger effect = lower value 1 | locus YKR026C, strain gcn3, stronger effect = lower value 0.997 | locus YKR091W, strain srl3, stronger effect = lower value 1.01 | locus YLL001W, strain dnm1, stronger effect = lower value 1.01 | locus YLL026W, stronger effect = lower value 1.01 | locus YLL041C, strain sdh2, stronger effect = lower value 1.01 | locus YLR027C, strain aat2, stronger effect = lower value 1 | [5] 0.965 | locus YLR221C, strain rsa3, stronger effect = lower value 1.01 | locus YLR258W, strain gsy2, stronger effect = lower value 1.01 | locus YLR262C, strain YPT6 (second series), stronger effect = lower value 1 | locus YLR320W, strain mms22, stronger effect = lower value 0.999 | locus YLR342W, strain FKS1, stronger effect = lower value 1.01 | locus YLR357W, strain rsc2, stronger effect = lower value 1.01 | locus YLR370C, strain arc18, stronger effect = lower value 1 | locus YLR384C, strain iki3, stronger effect = lower value 1 | locus YML120C, strain ndi1, stronger effect = lower value 0.997 | locus YMR058W, strain fet3, stronger effect = lower value 1 | locus YMR125W, strain sto1, stronger effect = lower value 1 | locus YMR129W, stronger effect = lower value 1 | locus YMR205C, strain PFK2, stronger effect = lower value 1.04 | locus YMR231W, strain pep5, stronger effect = lower value 1 | locus YNL071W, strain lat1, stronger effect = lower value 1 | [6] 0.968 | locus YNL209W, strain ssb2, stronger effect = lower value 0.999 | locus YNL248C, strain rpa49, stronger effect = lower value 0.992 | locus YNL322C, strain KRE1 (second series), stronger effect = lower value 1.01 | locus YNR049C, strain mso1, stronger effect = lower value 1 | locus YOR001W, strain rrp6, stronger effect = lower value 1 | locus YOR070C, strain gyp1, stronger effect = lower value 1.01 | locus YOR080W, strain dia2, stronger effect = lower value 1.01 | locus YOR083W, strain WHI5, stronger effect = lower value 1 | locus YOR106W, strain vam3, stronger effect = lower value 1.03 | [7] 1.01 | locus YOR265W, strain rbl2, stronger effect = lower value 0.996 | locus YOR270C, strain vph1, stronger effect = lower value 1.06 | locus YOR290C, strain snf2, stronger effect = lower value 1 | locus YPL051W, strain arl3, stronger effect = lower value 1.01 | locus YPL078C, strain atp4, stronger effect = lower value 0.996 | locus YPL106C, strain sse1, stronger effect = lower value 0.996 | locus YPL240C, strain hsp82, stronger effect = lower value 1 | [8] 1.02

CC(=O)Nc1cc([N+](=O)[O-])ccc1-n1cc(C)c(C(F)(F)F)n1
inactive: locus YAL013W, strain DEP1, stronger effect = lower value 0.966 | locus YBR229C, strain ROT2, stronger effect = lower value 0.985 | [9] 0.978 | locus YDL101C, strain DUN1, stronger effect = lower value 0.986 | locus YDR150W, strain NUM1, stronger effect = lower value 0.947 | locus YEL061C, strain CIN8, stronger effect = lower value 0.998 | locus YGR078C, strain PAC10, stronger effect = lower value 0.996 | [1] 0.871 | locus YHR087W, strain rtc3, stronger effect = lower value 0.982 | locus YJR043C, strain POL32, stronger effect = lower value 1 | locus YJR075W, strain HOC1, stronger effect = lower value 0.973 | locus YKL190W, strain CNB1, stronger effect = lower value 0.992 | locus YLR039C, strain RIC1, stronger effect = lower value 0.935 | locus YLR058C, strain SHM2 (second series), stronger effect = lower value 0.988 | locus YLR085C, strain ARP6, stronger effect = lower value 0.94 | locus YLR262C, strain YPT6, stronger effect = lower value 0.928 | locus YML094W, strain GIM5, stronger effect = lower value 0.963 | locus YMR219W, strain ESC1, stronger effect = lower value 0.988 | locus YMR263W, strain SAP30, stronger effect = lower value 0.917 | locus YNL153C, strain GIM3, stronger effect = lower value 0.985 | locus YNL298W, strain CLA4 (second series), stronger effect = lower value 0.962 | locus YNL322C, strain KRE1, stronger effect = lower value 0.981 | locus YNR030W, strain Alg12, stronger effect = lower value 0.962 | locus YPL055C, strain LGE1, stronger effect = lower value 0.931 | locus YPL241C, strain CIN2, stronger effect = lower value 1.03 | locus YPR135W, strain CTF4, stronger effect = lower value 0.905
